Compound activity (PubChem)
A selection: hits, their analogues and other compounds. The true share with any hit is near 1.2%.
TSG101-PTAP inh – blocks PTAP/TSG101 interaction to inhibit HIV-1 budding. Q99816. Fluorescence polarization, FITC-PTAP peptide / Tsg101 binding. Potency, µM (doses to about 115 µM), inactives show at the highest dose activity change, negative = inhibition, actives largely listed as inhibitors. 340,000 tested, under 10 active; active = well fitted inhibition curve with a large enough effect in the main read-out, with a control signal flat, not every such curve was filed as active; inconclusive = small, poorly fitted or top-dose-only effect, or effect the other way, or a change in a side signal; inactive = no such curve, though single readings can be large or run the other way; note: potency is the fitted concentration of half-maximal effect; % of control where 0% means no effect
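Fluorescence anisotropy tracks displacement of a FITC-tagged PTAP peptide (50 nM) from the Tsg101 binding domain (10 uM), following a 20 min room-temperature incubation at pH 7.5.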
BRCA1 expr act – increases BRCA1 expression; MCF7-BRCA1-FFLuc reporter, luminescence, 48 h; response scale: scaled: vehicle 0%, 10 µM genistein 100%; Potency, µM (series often up to 46.1 µM), for inactives: top-dose activation, hits mostly activators; 380,000 tested, 1.1% active; note: potency is the fitted concentration of half-maximal effect; nearly all actives have a fitted effect of over 80% in size
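Reporter cells (MCF7, BRCA1 promoter-firefly luciferase) received library compounds across a concentration series for 48 h. End-point luminescence was measured and concentration-effect curves derived after normalization.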
TSHR antagonist – blocks TSH signaling through the human TSH receptor; P16473; 330,000 tested, 0.2% active; AID 504810; activity change, negative = inhibition, % at 11.5 µM; TSHR-expressing cells, TSH-stimulated cAMP HTRF, 2 h; active compounds read low;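 active = activity change below a set negative limit, meaning inhibition stronger than a set level, cut at about -70% in these data; inconclusive = activity change between two set negative limits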; note: % is set by controls: 0 for no effect and ±100 for the full control effect
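TSHR-expressing cells were treated with compounds, then stimulated with TSH at EC80 (4nM final) for 2 hours at 37 deg C. Cellular cAMP was measured by HTRF competition between lysate cAMP and cAMP-d2 for a cryptate-labelled anti-cAMP antibody.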
Apoferritin bind – candidate novel general anesthetic via apoferritin binding. apoferritin/1-aminoanthracene competitive binding, fluorescence. 350,000 tested, 0.074% active. P02791. Potency, µM (highest dose often 77.5 µM), for inactives: at the highest dose activity change, negative = displacement, usual class: inhibitors; note: potency is the fitted concentration of half-maximal effect; % is set by controls: 0 for no effect and ±100 for the full control effect; nearly all actives have a fitted effect of over 20% in size
Target sequence (P02791 2-175 limits assumed): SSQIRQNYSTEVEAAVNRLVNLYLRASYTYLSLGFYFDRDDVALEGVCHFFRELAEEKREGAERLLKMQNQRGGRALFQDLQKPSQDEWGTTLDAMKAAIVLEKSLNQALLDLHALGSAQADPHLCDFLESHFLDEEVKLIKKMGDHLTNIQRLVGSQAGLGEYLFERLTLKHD
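Steps: apoferritin (10 uM) was premixed with half-saturated 1-AMA in PBS, compounds were pin-transferred, plates stood 10 min at room temperature, fluorescence was read at 380/535 nm, and curves were fitted with a Hill equation.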
ASM inhibitor – inhibitors of human secretory acid sphingomyelinase; P17405; placental ASM, HMU-PC fluorogenic substrate, 60 min; Potency, µM (titrated, usually from 57.5 µM), for the others: at the top dose activity change, negative = inhibition, usual class: inhibitors; 340,000 tested, 0.006% active; AID 504937; note: potency is the fitted concentration of half-maximal effect
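Steps: dispense placental human ASM, pin compound, wait 10 min at room temperature, add HMU-PC0 substrate at 9 uM final, incubate 60 min at 37 °C, add stop solution raising pH to 10, read fluorescence.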
Starred values were filed as active, the others as inactive; ? = inconclusive; nt = no result shown; [ ] = dose if it differs, or a comment. Unless noted, calls come from the whole dose curve; as a rule, active = well fitted curve in the direction sought with a large enough effect; inconclusive = small, poorly fitted or top-dose-only effect, or another doubt; inactive = no such curve, though single readings can be large; an effect the other way counts as inactive or inconclusive.

SMILES	TSG101-PTAP inh	BRCA1 expr act	TSHR antagonist	Apoferritin bind	ASM inhibitor
Cc1ccc(-c2csc(N(CCCN(C)C)C(=O)c3ccco3)n2)cc1	0%	33%	11	-6%	-2%
CCOc1cccc(C2C=C(c3ccc4c(c3)OCO4)NC(c3ccc(Cl)cc3)N2)c1O (stereo not given)	nt	-10%	nt	nt	nt
COc1ccccc1CNS(=O)(=O)c1cc(-c2cc(C)no2)ccc1C	nt	nt	nt	43%	nt
O=C(NCC1CCCO1)c1sc2cc(Cl)ccc2c1Cl (stereo not given)	-1%	10µM*	0	-12%	4%
Cc1ccc(-c2nc(C#N)c(NCCc3ccccn3)o2)cc1	-3%	3.5µM*	-6	-16%	7%
Cc1ccc2c(c1)cc1c(=O)[nH]ncn12	-2%	11µM*	8	-11%	1%
CCOC(=O)c1[nH]c2cc(OC)c(OC)cc2c1NC(=O)c1ccc2c(c1)OCO2	-2%	-6%	-75*	-6%	18%
Fc1cccc(/C=N/Nc2nc3ccccc3[nH]2)c1	-8%	4.5µM*	-13	2%	0%
CN(C(=O)CSc1nnc(-c2ccccc2F)o1)c1ccccc1	-2%	11µM*	-1	nt	0%
Cc1ccnc(N(C(=O)Nc2ccccc2)C2=NCC(C)(C)S2)c1	-3%	3.2µM*	7	-1%	5%
Cc1ccccc1CNC(=O)Cc1ccccc1[N+](=O)[O-]	-2%	14µM*	-3	2%	3%
COc1ccc(C(=O)CC(=O)c2ccc(OC)cc2)cc1	-2%	48%	6	-4%	20%
Cc1nn(-c2ccccc2)c(/N=C/c2ccc(O)cc2)c1-c1ccccc1	-2%	5.6µM*	3	-7%	-9%
CCOc1ccc2nc(NC(=O)CCC(=O)c3cccs3)sc2c1	0%	1.8µM*	8	-9%	0%
c1ccc2c(N=NN3CCCCC3)ccnc2c1	nt	-30%	nt	nt	nt
CCCCCC(O)c1ccc([C@H]2CCC(=O)[C@@H]2CCCCCCC(=O)O)cc1 (stereo not given in full)	nt	nt	nt	6%	nt
N=C(N)c1ccc(OCCCCCOc2ccc(C(=N)N)cc2)cc1	-4%	nt	4	-7%	0%
CC(C)n1nnc(-c2ccc(OCc3ccccc3F)cc2)n1	-1%	4.5µM*	-1	82%	8%
CS[C@@H]1SC[C@H]2C(=O)N(C)C(C(C)C)C(=O)OC[C@@H](NC(=O)c3cnc4ccccc4n3)C(=O)N[C@@H](C)C(=O)N(C)[C@H]1C(=O)N(C)C(C(C)C)C(=O)OC[C@@H](NC(=O)c1cnc3ccccc3n1)C(=O)N[C@@H](C)C(=O)N2C (stereo not given in full)	nt	nt	nt	-3%	nt
CCC(=O)N1CCN(c2ccc(NC(=O)c3cc4ccccc4o3)cc2Cl)CC1	-3%	-92%	-36	0%	-10%
O=C(Nc1ccc2oc(-c3cccc4ccccc34)nc2c1)c1ncn[nH]1	-1%	2.2µM*	-11	2%	163%
Cc1ccc(C)c(OCc2nc(-c3cccnc3)no2)c1	-8%	65%	-22	-17%	1%
O=[N+]([O-])c1ccc2c(c1)C=C/C2=C/c1ccccc1	nt	-6%	nt	nt	nt
O=C(OC1Cc2c(O)cc(O)cc2OC1c1cc(O)c(O)c(O)c1)c1cc(O)c(O)c(O)c1 (stereo not given)	nt	nt	nt	-4%	nt
CC1(CCc2ccccc2)NC(=O)N(CC(=O)N2CCc3ccccc32)C1=O (stereo not given)	nt	-26%	nt	nt	nt
SMILES	TSG101-PTAP inh	BRCA1 expr act	TSHR antagonist	Apoferritin bind	ASM inhibitor
Cc1cccc(OCC(=O)OCc2cc(=O)n3nc(C4CCCCC4)sc3n2)c1	nt	0%	nt	16µM*	nt
Cc1nn(CCOc2ccccc2)c(=O)n1-c1c(F)cccc1F	2%	5.6µM*	0	2%	0%
COc1ccccc1NC(=S)N/N=C/c1ccc(O)cc1	-2%	3.2µM*	7	-10%	25%
COc1cccc(C(=O)Nc2nnc(-c3ccccc3)s2)c1OC	-1%	1.8µM*	32	-11%	4%
C=CC(=O)N1CCC[C@@H](n2nc(-c3ccc(Oc4ccccc4)cc3)c3c(N)ncnc32)C1	nt	-65%[92.2 µM]	nt	nt	nt
Cc1ccccc1OCC(=O)O/N=C(\N)Cc1cccs1	-6%	38%	-11	-23%	-2%
CCCCCc1cc[n+](CC(=O)c2ccccc2)cc1	nt	1%	nt	nt	nt
CC(C)c1ccc2[nH]c3nc(SCC(=O)N4CCOCC4)nnc3c2c1	-3%	11µM*	-16	-10%	-3%
CC(=O)Nc1nc(COc2ccc3ccccc3c2)cs1	-6%	43%[1.84 µM]	0	-13%	-9%
Cc1cc(C)n(-c2ccc(C(=O)Nc3nnc(C)s3)cc2)n1	-8%	19%	1	-14%	-1%
